# VP16 counter – inhibits Gal4-VP16 luciferase reporter, ROR gamma counter-screen; Drosophila S2 Gal4-VP16 UAS-luciferase, luminescence, 20 h; Potency, µM (series often up to 53.6 µM), for the others: at the top dose activity, negative = inhibition, most hits filed as inhibitors; 3.5% of 310,000 active; AID 2546;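 further: Gal4-VP16 expression switched on by copper sulfate through the metallothionein promoter; nearly all actives have a fitted effect of over 50% in size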
# DT40 TDP1 CPT – DT40-hTDP1 cell growth loss with CPT | chicken DT40 Tdp1-/-;hTDP1 cells + 20 nM CPT, ATP luminescence, 48 h | Potency, µM (highest dose often 46.2 µM), for inactives: at the highest dose activity change, negative = growth inhibition, usual class: inhibitors | 12% of 420,000 active; further: nearly all actives have a fitted effect of over 55% in size
#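 Chicken DT40 Tdp1-/- cells complemented with human TDP1, 400 cells/well, exposed to compounds plus 20 nM camptothecin for at least 48 h at 37 C; viability read as ATP content by CellTiter-Glo luminescence.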
# ELG1 DNA repair – inhibitors of ELG1-dependent DNA repair in HEK293T cells; HEK293T ELG1-luciferase reporter, luminescence, 16 h; DNA damage induced by 5-fluorouridine; AID 504467; Potency, µM (highest dose often 46.1 µM), for inactives: at the highest dose activity change, negative = inhibition, usual class: inhibitors; 2.3% of 330,000 active; further: nearly all actives have a fitted effect of over 55% in size
#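 Quantitative HTS, concentration-response format. 2,000 cells/well co-treated with 5-fluorouridine and compound, 16 hr in 5% CO2 at 37 °C; ONE-Glo luminescence read after 30 min.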
# RORg inh – blocks mouse ROR gamma transcriptional activity | P51450 | Drosophila S2 Gal4-RORgamma UAS-luciferase reporter, 20 h | Potency, µM (series often up to 53.6 µM), for the others: top-dose activity change, negative = inhibition, most hits filed as inhibitors | 5.4% of 310,000 active | AID 2551; further: nearly all actives have a fitted effect of over 60% in size
# Target sequence (P51450 whole entry, looked up, the tested form may be a part): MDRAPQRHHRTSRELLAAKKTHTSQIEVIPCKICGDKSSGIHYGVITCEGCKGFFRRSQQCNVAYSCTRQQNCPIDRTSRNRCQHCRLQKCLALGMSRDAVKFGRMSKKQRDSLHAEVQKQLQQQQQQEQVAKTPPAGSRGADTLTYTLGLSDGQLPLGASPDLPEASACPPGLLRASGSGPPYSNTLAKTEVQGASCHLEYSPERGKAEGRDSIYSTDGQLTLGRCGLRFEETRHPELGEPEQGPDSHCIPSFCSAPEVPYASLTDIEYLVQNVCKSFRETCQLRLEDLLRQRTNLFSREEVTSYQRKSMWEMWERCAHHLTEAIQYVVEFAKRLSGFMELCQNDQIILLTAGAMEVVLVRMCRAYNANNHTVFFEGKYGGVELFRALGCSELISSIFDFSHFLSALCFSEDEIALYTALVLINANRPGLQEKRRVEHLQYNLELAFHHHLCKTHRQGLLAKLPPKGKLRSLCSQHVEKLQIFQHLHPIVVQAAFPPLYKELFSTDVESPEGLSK
#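 Using a luciferase readout, inhibitors were identified by reduced reporter activity in Drosophila cells coexpressing a copper-inducible Gal4–ROR gamma fusion and UAS-driven Photinus luciferase, incubated 20 hr after 700 uM copper sulfate.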
# ALOX12 inh – inhibitors of human 12S-lipoxygenase ALOX12; P18054; purified 12hLO, xylenol orange hydroperoxide absorbance; Potency, µM (titrated, usually from 108 µM), without a hit: at the top dose activity change, negative = inhibition, usual class: inhibitors; 1.1% of 580,000 active; AID 1671190
#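 Hydroperoxide product was detected by ferrous iron/xylenol orange as the 573 to 405 nm absorbance ratio. Arachidonic acid at 40 uM (final) was turned over for 30 min at room temperature by 150 nM human 12hLO, pH 7.0 Hepes buffer, after 15 min compound preincubation.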
# TDP1 cell noCPT – qHTS for Inhibitors of human tyrosyl-DNA phosphodiesterase 1 (TDP1): qHTS in cells in absence of CPT; DT40 Tdp1-/- hTDP1 cells, no CPT, ATP luminescence, 48 h; Potency, µM (highest dose often 46.2 µM), without a hit: at the top dose activity change, negative = growth inhibition, most hits filed as inhibitors; 15% of 420,000 active; AID 686978, 2013; further: nearly all actives have a fitted effect of over 55% in size
#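 Seeded 400 DT40-hTDP1 cells/well (vehicle DMSO, no 20 nM CPT); pinned compounds; ≥48 hr at 37 °C; CellTiter-Glo luminescence as viability measure.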
# Numbers without * were called inactive; ? = inconclusive; . = no result shown; [ ] = another dose, or the depositor's remark. In the library only some 15% were active in any assay of this set; here they are far more common. The call rests on the fitted dose curve; in most records, active means well fitted curve in the direction sought with a large enough effect; inconclusive means small, poorly fitted or top-dose-only effect, or another doubt; inactive means no such curve, though single readings can be large; an effect the other way counts as inactive or inconclusive. On the % scale 0 is the no-effect control and ±100 the full control effect; potency means the concentration at half of the fitted maximal effect.
SMILES,VP16 counter,DT40 TDP1 CPT,ELG1 DNA repair,RORg inh,ALOX12 inh,TDP1 cell noCPT
Cc1ccc(N(C)S(=O)(=O)c2c(-c3cccc(F)c3)csc2C(=O)NCc2cccnc2)cc1,.,.,.,.,0%,.
CC1=CC(C)C(C2OCC3(CO2)C(C)C=C(C)CC3C)C(C)C1 (centres undefined),.,.,.,.,5%,.
CCc1ccc2c(CSc3nc(N)cc(N)n3)cc(=O)oc2c1,.,.,.,.,-18%,.
COC(=O)c1cc(-c2c(C)oc3cc(OC)ccc3c2=O)c(C)o1,1%,12µM*,-8%,14%,-4%,18µM*
COC(=O)c1ccc(NC(=O)N2CCC3(CC2)CC(N2CCCC2)CCO3)cc1 (centres undefined),.,.,.,.,32%,.
O=C(Cc1cccs1)Nc1nc(-c2ccc(F)cc2F)cs1,-23%,10µM*,?,-4%,-10%,?
O=C(Nc1nc(-c2cc3ccccc3o2)cs1)c1ccc(S(=O)(=O)N2CCCC2)cc1,7.9µM*,16µM*,?,?,-12%,2.3µM*
CCN1CCCC12Cc1ccccc1CN(C(=O)c1c(C)noc1C)C2 (centres undefined),.,.,.,.,1%[6.33 µM],.
Cc1ccc(N=c2oc3cc(O)ccc3cc2C(N)=O)cc1,0.89µM*,8.2µM*,?,0.89µM*,-5%,7.3µM*
O=S1(=O)NC2(CCCN(CCc3ccccc3)C2)COc2ccccc21 (centres undefined),.,.,.,.,6%[6.33 µM],.
CCC(Oc1ccccc1)C(=O)Nc1cc(C(=O)OCc2cc(=O)n3oc(C)cc3n2)ccc1OC (centres undefined),.,.,.,.,-6%,.
CCCc1cc(=O)oc2c3c(cc(OCC(=O)NCCCn4ccnc4)c12)OC(C)(C)CC3,7%,16µM*,?,0%,22%,26µM*
C#CCN(C[C@H]1[C@H](OC(=O)NCc2ccccc2F)[C@H](OC(=O)NCc2ccccc2F)C[C@@H](C(=O)OC)[C@H]1C(=O)OC)S(=O)(=O)c1ccc(C)cc1,.,4.6µM*,.,.,-4%,6.5µM*
CC(C)(C)OC(=O)COc1cc(O)c2c(=O)cc(-c3ccccc3)oc2c1,-5%,?,-25%,-17%,3%,-27%
CCn1c(COc2ccc(Cl)cc2)nnc1SCc1nc2ccccc2[nH]1,?,?,?,11µM*,-4%,?
CCO[C@@H]1OC(C(=O)N2CCN(Cc3ccccc3)CC2)=C[C@H](c2csc3ccccc23)[C@H]1CCCO,-1%,13µM*,-28%,14%,64%,29µM*
Cc1cccc(-c2nc(SCC(=O)Nc3ccc4c(c3)OCO4)c(-c3ccccc3)[nH]2)c1,.,21µM*,.,.,-4%,?
Cc1cc(NC(=O)c2ccc(S(=O)(=O)N3CCCC3)cc2)nc2c1c(=O)oc1ccccc12,3%,7.3µM*,?,8%,-13%,10µM*
COc1ccc(NC(=O)Cn2c(=O)n(Cc3ccccc3Cl)c(=O)c3cc(OC)c(OC)cc32)cc1OC,.,3.3µM*,.,.,-11%,-25%
Cn1nc(-c2ccc(OCC(=O)Nc3ccc(F)cc3)cc2)c2ccccc2c1=O,.,.,.,.,1%,.
COc1cc(/C=C/CN2CCC(C(=O)NC(c3ccc(F)cc3)c3ccc4ccccc4n3)CC2)ccc1OC(C)=O (centres undefined),.,?,.,.,?,15µM*
CCCNC(=O)C12CC3CC(C1)CC(c1ccc(C)cc1)(C3)C2,.,.,.,.,12%,.
COc1ccccc1N1CCN(C(=O)c2cc3c(=O)oc4ccccc4c3s2)CC1,.,2%,.,.,-1%,-4%
CCOc1cc(-c2ccc(C)cc2)nc2ccc(C(=O)NCC(C)O)cc12 (centres undefined),.,.,.,.,11%,.
CCC(C)NC(=O)c1ccc(CNC(=O)NC(C)C)cc1 (centres undefined),.,.,.,.,23%,.
SMILES,VP16 counter,DT40 TDP1 CPT,ELG1 DNA repair,RORg inh,ALOX12 inh,TDP1 cell noCPT
Cc1cc(N2CCN(Cc3cn(C)nc3-c3cccc(Cl)c3)CC2)cc(C)n1,-3%,5.2µM*,?,-23%,-3%,5.8µM*
COc1ccc(CCNc2ccc(C(CC(N)=O)NC(=O)c3cc(OC)ccc3OC)cc2[N+](=O)[O-])cc1 (centres undefined),-1%,26µM*,-1%,?,2%,?
O=C(C1CCC(=O)N(C2CCCC2)C1)N1CCN(c2ccccc2Cl)CC1 (centres undefined),-3%,-22%,4%,11%,7%,5%
COC(=O)c1ccc(OC)c(CN2CCCN(Cc3cc(C)ccc3C)S2(=O)=O)c1,-9%,?,15µM*,-1%,0%,?
CCn1c(CN2CCC(C)CC2)nc2cc(NC(=O)COc3ccc(Cl)c(C)c3)ccc21,.,6.5µM*,.,.,-7%,5.2µM*
O=C(Nc1cccc(-n2cccn2)c1)C1CCCN(Cc2cc3ccccc3[nH]2)C1 (centres undefined),-13%,16µM*,?,0%,-18%,?
COC(=O)c1sc(NC(=O)c2cc(-c3ccccc3)nc3ccccc23)c(C#N)c1C,-14%,8.2µM*,-2%,16%,-27%,7.3µM*
CCC(=O)Nc1ccccc1-c1nc2ccccc2n(CC(=O)Nc2ccccc2OC)c1=O,.,5.8µM*,.,.,0%,5.8µM*
O=C(NCc1cccs1)c1ccc2c(c1)N(Cc1ccccc1)C(=O)CS2=O (centres undefined),.,.,.,.,-17%,.
Cc1ccc(S(=O)(=O)N[C@H](C(=O)OCC(=O)N2N=C(c3ccc(Cl)cc3)CC2c2ccco2)C(C)C)cc1 (some centres undefined),-16%,23µM*,?,32%,?,23µM*
CCCCn1nc(C(=O)Nc2sc3c(c2C#N)CCCC3)c2ccccc2c1=O,.,.,.,.,-5%,.
CCN(Cc1ccncc1)C(=O)c1cc(=O)c2ccccc2o1,.,.,.,.,9%,.
CCOC(=O)c1ccc(NC(=O)CCc2nc(-c3ccccc3)no2)cc1,-1%,18µM*,26µM*,48%,0%,29µM*
COC(=O)CCCNC(=O)[C@@H]1[C@@H](NC(=O)NC2CCCCC2)CCN1C(=O)CC(C)(C)C,.,.,.,.,20%,.
CCN1C(=O)COc2ccc(-c3nc(NC(=O)c4ccncc4)sc3C)cc21,.,.,.,.,-11%,.

# Source: PubChem BioAssay
